# Assay results taken from ChEMBL document CHEMBL3988442, “University of Dundee, Small-Polar-MMV Screening Library” (2021).
# Hit rate of the full screen: of about 66,000 compounds, about 960 (1.5%) showed an effect of 50% or more. The sample as a whole holds a higher share of strong results than the screen did.
# Test system: Trypanosoma brucei
# Test: Trypanosoma brucei 72 hour study
# Format: functional, organism-based
# Set-up: scale not given: in the data most compounds retested in dose-response had high values
smiles,measurement,setting,value
Cc1ccc2nc(-c3nc4c([nH]3)CC(C)(C)CNC4=O)cn2c1,Percent Effect,"30 µM, 30.03 µM",106.8%
CCc1cc(N2C[C@H](C3CC3)[C@@H](N)C2)nc(N2CCOCC2)n1,Percent Effect,"30 µM, 30.03 µM",-22.85%
Br.O=C(CN(C1=NCCCC1)c1ccccc1)c1ccccc1,Percent Effect,"30 µM, 30.03 µM",-30.63%
COc1cccc([C@@]2(O)CC[C@@H]3CN(C(=O)c4ccn(C)n4)C[C@@H]32)c1,Percent Effect,"30.3 µM, […]",1.75%
CN(CC1COc2ccccc2O1)C(=O)C1=NN(C)C(=O)CC1 (stereo unspecified),Percent Effect,"30 µM, 30.03 µM",-29.23%
CC(C)C(=O)N1CC[C@H]2N(C)CC[C@@]2(C(=O)Nc2cccnc2)CC1.O=C(O)C(F)(F)F.O=C(O)C(F)(F)F,Percent Effect,"30.3 µM, […]",-93.75%
Cc1csc(C(Cc2ccsc2)NC(=O)CN(C)Cc2ccccn2)n1.Cl (stereo unspecified),Percent Effect,"30.3 µM, […]",18.37%
CN(C)CC1(O)CCN(C(=O)Cc2ccc(Cl)c(Cl)c2)C1 (stereo unspecified),Percent Effect,"30 µM, 30.03 µM",-2.195%
CC(C)Oc1cc(N2C[C@H](C3CC3)[C@@H](N)C2)nc(N)n1,Percent Effect,"30 µM, 30.03 µM",88.99%
O=C(NCC1CC1)[C@@H]1CC[C@@H]2[C@@H](CCN2Cc2ccco2)O1.O=C(O)C(F)(F)F,Percent Effect,"30.3 µM, […]",-31.37%
CC[C@@H](CO)Nc1nccc(-c2c[nH]c3cc(C(=O)OC)ccc23)n1,Percent Effect,"30.3 µM, […]",72.65%
Cc1cccc(CN2CCO[C@@H]3CC(COc4ccccn4)C[C@H]32)n1.O=C(O)C(F)(F)F.O=C(O)C(F)(F)F (stereo partly specified),Percent Effect,"30.3 µM, […]",-29.04%
Cc1nn(CCO)c(C)c1-c1cc(C(C)(C)C)nc(N)c1C#N,Percent Effect,"30.3 µM, […]",0.04143%
CC(C)CC(=O)N1CC[C@H]2N(C)CC[C@@]2(C(=O)Nc2ccccc2)CC1.O=C(O)C(F)(F)F,Percent Effect,"30 µM, 30.03 µM",-17.6%
O=C(O)C(F)(F)F.O=C(O)C(F)(F)F.O=C1COC2(CCN(Cc3cccs3)CC2)CN1c1cccnc1,Percent Effect,"30 µM, 30.03 µM",-14.7%
Fc1cccc(N2CCCC3(CN(Cc4cccnc4)CCO3)C2)c1.O=C(O)C(F)(F)F.O=C(O)C(F)(F)F.O=C(O)C(F)(F)F (stereo unspecified),Percent Effect,"30.3 µM, […]",86.99%
Cc1cnc(N2CCc3c(CN(C)Cc4ccco4)cncc3C2)nc1,Percent Effect,"30.3 µM, […]",5.943%
CCN1CCC(NC(=O)CN2CCc3c(ncn3C3CC3)C2)CC1,Percent Effect,10 µM,-42.18%
Cc1cnc(C(=O)N2CCC3(CCN(Cc4ccccn4)C3=O)C2)cn1.O=C(O)C(F)(F)F (stereo unspecified),Percent Effect,"30 µM, 30.03 µM",-17.07%
COC[C@H]1CCCN1c1nccc(-c2cnn(-c3ccccc3C)c2)n1,Percent Effect,"30.3 µM, […]",99.85%
Cc1ccccc1-n1cc(-c2ccnc(N3CCCC(O)C3)n2)cn1 (stereo unspecified),Percent Effect,"30.3 µM, […]",12.09%
Cc1ccccc1-n1cc(-c2ccnc(N3CCCC(CN)C3)n2)cn1 (stereo unspecified),Percent Effect,"30.3 µM, […]",46.15%
Cl.c1cc(CNCc2ccc(-n3cncn3)nc2)cc(OC2CCCC2)c1,Percent Effect,"30.3 µM, […]",-105%
O=C(N1CCOCC1)N1CCN(c2ccnc3ccsc23)CC1,Percent Effect,"30.3 µM, […]",-32.02%
Cc1ccc(C(=O)N2CCN(c3ccnc4ccsc34)CC2)o1,Percent Effect,"30.3 µM, […]",99.86%
O=C(c1cnccn1)N1CCN(c2ccnc3ccsc23)CC1,Percent Effect,"30.3 µM, […]",-26.37%
CN(C)Cc1nn(C)c2c1CN(C(=O)c1cccc(C#N)c1)C2,Percent Effect,"30.3 µM, […]",-11.38%
CC(CO)NC(=O)c1ccc(NCc2ccc(F)c(F)c2)cc1 (stereo unspecified),Percent Effect,"30.3 µM, […]",74.6%
Cc1cc(C)cc(CNc2ccc(C(=O)NC(C)CO)cc2)c1 (stereo unspecified),Percent Effect,"30.3 µM, […]",34.18%
CC(CO)NC(=O)c1ccc(NCc2ccccc2)cc1 (stereo unspecified),Percent Effect,"30.3 µM, […]",11.13%
CCn1cc(N2Cc3nc(N4CCC(O)CC4)ncc3C2=O)cn1,Percent Effect,"30.3 µM, […]",-24.87%
O=C(Nc1cnn(CC(=O)N2CCCCO2)c1)c1ccccn1,Percent Effect,"30 µM, 30.03 µM",-63.86%
O=C(Nc1cnn(CC(=O)N2CCCO2)c1)c1ccccc1,Percent Effect,"30 µM, 30.03 µM",-24.18%
O=C(Nc1cnn(CC(=O)N2CCCCO2)c1)c1ccsc1,Percent Effect,"30 µM, 30.03 µM",102%
Cc1ccc(C(=O)N(C)Cc2cc(Br)cs2)cn1,Percent Effect,"30 µM, 30.03 µM",-13.9%
Clc1ccc2cccnc2c1CN1CCCC1Cn1cncn1 (stereo unspecified),Percent Effect,"30 µM, 30.03 µM",3.447%
Clc1ccc(CN2CCCC(Cn3cncn3)C2)c2ncccc12 (stereo unspecified),Percent Effect,"30 µM, 30.03 µM",-24.17%
c1cnc(-c2nc(CN3CCCC(Cn4cncn4)C3)cs2)nc1 (stereo unspecified),Percent Effect,"30 µM, 30.03 µM",8.258%
Clc1ccc2cccnc2c1CN1CCCC(Cn2cncn2)C1 (stereo unspecified),Percent Effect,"30 µM, 30.03 µM",98.3%
c1ccc(-c2nc(CN3CCCC(Cn4cncn4)C3)cs2)cc1 (stereo unspecified),Percent Effect,"30.3 µM, […]",51.63%
c1ncn(CC2CCCN(Cc3csc(-c4ccsc4)n3)C2)n1 (stereo unspecified),Percent Effect,"30.3 µM, […]",-1.362%
CO[C@@H]1CCN(C(=O)Cc2ccc(F)cc2)[C@@H]1Cc1cccnc1.O=C(O)C(F)(F)F,Percent Effect,"30.3 µM, […]",-10.6%
COCCN1CC[C@H]2CN(Cc3ccc(C)s3)C[C@@H]2C1=O.O=C(O)C(F)(F)F,Percent Effect,"30.3 µM, […]",-7.411%
CO[C@H]1CN(Cc2nc3ccccc3n2C)CC[C@@]12CCCO2,Percent Effect,"30.3 µM, […]",5.707%
CO[C@H]1CN(Cc2ccccc2F)C[C@@]12CCCO2,Percent Effect,"30.3 µM, […]",-11.54%
CO[C@H]1CN(Cc2nc3ccccc3n2C)C[C@@]12CCCO2,Percent Effect,"30.3 µM, […]",99.68%
O=C(O)C(F)(F)F.O=C(O)C(F)(F)F.O=C(c1ccnnc1)N1CCN(Cc2ccncc2)c2ncccc2C1,Percent Effect,"30.3 µM, […]",-2.542%
Cc1nc(Nc2nccs2)cc(C2CCCN2)n1.Cl (stereo unspecified),Percent Effect,"30.3 µM, […]",99.83%
Cc1nc(Nc2nncs2)cc(C2CCCN2)n1.Cl (stereo unspecified),Percent Effect,"30.3 µM, […]",-19.68%
Cc1nc(Nc2nccs2)cc(C2CCCN2C2CCOCC2)n1 (stereo unspecified),Percent Effect,"30.3 µM, […]",18.07%
Cc1nc(Nc2nnc(C)s2)cc(C2CCCN2)n1.Cl (stereo unspecified),Percent Effect,"30.3 µM, […]",-18.52%
Cc1nc(Nc2ncc(C)s2)cc(C2CCCN2)n1.Cl (stereo unspecified),Percent Effect,"30.3 µM, […]",99.89%
Cc1nc(Nc2ncc(C)s2)cc(C2CCCN2S(C)(=O)=O)n1 (stereo unspecified),Percent Effect,"30.3 µM, […]",-10.42%
COc1ccc(NC(=O)CCNc2ncccn2)cn1,Percent Effect,"30 µM, 30.03 µM",-26.87%
CCn1cc(CN2C[C@@H]3CCCN3C[C@@H]2CCSC)cn1.O=C(O)CC(O)(CC(=O)O)C(=O)O,Percent Effect,"30.3 µM, […]",8.457%
O=C(NCC1CCOCC1)[C@@H]1C[C@@H]2[C@@H](CCN2Cc2nccs2)O1.O=C(O)C(F)(F)F,Percent Effect,"30.3 µM, […]",-69.82%
Cc1cc(C[C@@H]2COC[C@H]2NCc2ccc(C(F)(F)F)cc2)on1.O=C(O)CC(O)(CC(=O)O)C(=O)O,Percent Effect,"30.3 µM, […]",8.396%
O=C(Cc1ccccn1)N1C[C@H](OCc2cccnc2)[C@H]2COC[C@H]21.O=C(O)C(F)(F)F.O=C(O)C(F)(F)F,Percent Effect,"30.3 µM, […]",-31.71%
O=C(C1CC1)N1Cc2[nH]nc(COCc3cccnc3)c2C1.O=C(O)C(F)(F)F.O=C(O)C(F)(F)F,Percent Effect,"30.3 µM, […]",-50.32%
COCCN(C)C[C@@H]1CN(c2nc(C)cc(C)n2)C[C@@H]1CO,Percent Effect,"30 µM, 30.03 µM",-45.82%
COCCN(C)C[C@@H]1CN(Cc2ccnc3ccccc23)C[C@@H]1CO,Percent Effect,"30 µM, 30.03 µM",-38.21%
COCCN(C)C[C@@H]1CN(c2cc(C)nc3ccccc23)C[C@@H]1CO,Percent Effect,"30 µM, 30.03 µM",99.51%
COCCNc1cc(-c2cccc(C(=O)O)c2C)c2cc[nH]c2n1,Percent Effect,"30 µM, 30.03 µM",-15.23%
COCC(=O)N1CC[C@@H]2O[C@@H](C)C[C@H]2C1,Percent Effect,"30.3 µM, […]",51.97%
COCC(=O)N1CC[C@H]2O[C@@H](C)C[C@H]2C1,Percent Effect,"30.3 µM, […]",-22.84%
COCC(=O)N1CC[C@H]2C[C@H](C)O[C@@H]2C1,Percent Effect,"30 µM, 30.03 µM",19.11%
O=C(O)C(F)(F)F.c1cnc(NCc2nnn3c2CN(Cc2cccs2)CCC3)nc1,Percent Effect,"30 µM, 30.03 µM",-17.42%
Cc1occc1C(=O)N1CCC2(CCN(C(=O)c3cccnc3)C2)CC1.O=C(O)C(F)(F)F,Percent Effect,"30.3 µM, […]",-37.63%
CC(C)C[C@H](N)COc1cccc(F)c1Oc1ccc(Cl)cc1,Percent Effect,"30.3 µM, […]",100.5%
CC(C)C[C@H](N)COc1cccc(F)c1Oc1ccccc1,Percent Effect,"30.3 µM, […]",100.2%
CCOc1ccccc1C(N)CC(C)C (stereo unspecified),Percent Effect,"30 µM, 30.03 µM",-21.09%
CC(CNS(C)(=O)=O)Oc1cccc(Cl)c1 (stereo unspecified),Percent Effect,"30 µM, 30.03 µM",-19.79%
CC(C)C[C@H](N)COc1cccc(F)c1Oc1cccc(Cl)c1,Percent Effect,"30.3 µM, […]",99.87%
NCc1ccc(Oc2cccc(Cl)c2Cl)cc1,Percent Effect,"30 µM, 30.03 µM",-54.14%
CNCc1cc(F)ccc1Oc1ccc(Cl)cc1,Percent Effect,"30.3 µM, […]",-18.58%
CCCOc1ccccc1C(N)CC(C)C (stereo unspecified),Percent Effect,"30 µM, 30.03 µM",-40.73%
CC(C)COc1ccccc1C(N)CC(C)C (stereo unspecified),Percent Effect,"30 µM, 30.03 µM",-18.48%
CC(CNS(N)(=O)=O)Oc1cccc(Cl)c1 (stereo unspecified),Percent Effect,"30 µM, 30.03 µM",-29.05%
Cc1ccc(Oc2c(F)cccc2OC[C@@H](N)CC(C)C)cc1,Percent Effect,"30.3 µM, […]",99.61%
COc1ccccc1C(N)CC(C)C (stereo unspecified),Percent Effect,"30 µM, 30.03 µM",-12.31%
Cc1ccc(NC2CCN(C(=O)CCc3ccncc3)CC2)nn1,Percent Effect,"30.3 µM, […]",5.448%
same,Percent Effect,"10 mM, 10 mM as filed; unlikely as a test dose",-59.85%
CC(CNCc1ccc2c(c1)n(C)c(=O)n2C)Oc1ccccn1.Cl (stereo unspecified),Percent Effect,"30 µM, 30.03 µM",-26.55%
CCn1nc(C)c2ccn(CC(=O)NC3CC3)c(=O)c21,Percent Effect,"30 µM, 30.03 µM",-19.49%
c1ccc(-c2nc(CNCCn3cccn3)cs2)nc1,Percent Effect,"30.3 µM, […]",-32.04%
CCn1ncc(CN2CCCC(n3c(=O)oc4ccccc43)C2)c1C.Cl (stereo unspecified),Percent Effect,"30.3 µM, […]",17.06%
CCc1ccc(C(=O)Nc2ccc3c(c2)N(C)CCN(C)C3)o1,Percent Effect,"30 µM, 30.03 µM",-2.445%
CCN1CCOCC2(CCCN(C(=O)c3ccccc3F)C2)C1.O=C(O)C(F)(F)F (stereo unspecified),Percent Effect,"30.3 µM, […]",-73.72%
CO[C@H]1CC[C@H]2[C@H]1OCCN2Cc1ccc(F)c(F)c1.O=C(O)C(F)(F)F,Percent Effect,"30.3 µM, […]",-36.53%
CCN1CC2(CC1=O)CN(Cc1cnn(C)c1)CCN(C(=O)N(C)C)C2.O=C(O)C(F)(F)F (stereo unspecified),Percent Effect,"30 µM, 30.03 µM",-27.29%
CC(=O)NCC1CCN(C(=O)c2c(C)[nH]c3ccc(Cl)cc23)CC1,Percent Effect,"30.3 µM, […]",4.898%
C[C@@H](CO)Nc1nccc(-c2cnc3sc(Cl)cn3c2=O)n1,Percent Effect,"30.3 µM, […]",8.201%
CCc1nc(C)c(C(=O)NCC2COc3cc(OC)ccc3C2)o1 (stereo unspecified),Percent Effect,"30 µM, 30.03 µM",22.43%
O=C1CCCCN1CCc1nc(-c2cccnn2)no1,Percent Effect,"30 µM, 30.03 µM",-7.651%
CC(C)CNC(=O)[C@H]1C[C@@H]2CN(C(=O)NCCc3ccccc3)C[C@H]1O2,Percent Effect,"30 µM, 30.03 µM",5.175%
O=S1(=O)CCC(S(=O)(=O)c2cccc(S(=O)(=O)N3CCOCC3)c2)C1 (stereo unspecified),Percent Effect,"30 µM, 30.03 µM",-4.748%
